Reference: PubChem BioAssay (EPA / NIEHS)
Calls of active or inactive are those of the source. The calls were made as follows: active = hit-call score of the fitted dose curve at least 0.9, where 1 is the maximum; inactive = score below 0.9.

Tests used:
[1] = read-out: Urokinase-type plasminogen activator receptor (uPAR), PLAUR (gene 5329); assay: BSK_4H_uPAR: BioMAP Diversity Plus: 4H Assay for Urokinase-type plasminogen activator receptor (uPAR) Biomarker Activity (AID 2283030); details: primary human endothelial cells (HUVEC); actives raise or lower the signal
Outline: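 Endpoint derived via bidirectional curve fitting against DMSO baseline; readout was ELISA detection of uPAR on umbilical vein endothelial cells at 24 h post-treatment, with SRB-stained parallel cultures assessing cytotoxicity.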

[2] = read-out: Vascular endothelial growth factor receptor 2 (Homo sapiens) (UniProt P35968); assay: BSK_4H_VEGFRII: BioMAP Diversity Plus: 4H Assay for Vascular endothelial growth factor receptor 2 (VEGFR2) Biomarker Activity (AID 2283031); details: primary human endothelial cells (HUVEC); actives raise or lower the signal
Outline: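 In this multiplexed HUVEC system, biomarker ELISA was performed after 24 h chemical exposure. Parallel SRB staining (TCA fixation, 560 nm) tracked cytotoxicity; DMSO served as baseline.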

[3] = read-out: Human Leukocyte Antigen - DR isotype (HLADR), HLA-DRA (gene 3122); assay: BSK_BE3C_HLADR: BioMAP Diversity Plus: BE3C Assay for Human Leukocyte Antigen - DR isotype (HLADR) Biomarker Activity (AID 2283032); details: primary human bronchial epithelial cells; actives raise or lower the signal
Outline: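 BioMAP BE3C format: human bronchial epithelium, 24 h compound treatment, ELISA detection of HLA-DR, with bidirectional analysis relative to DMSO.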

[4] = read-out: Vascular cell adhesion molecule 1 (VCAM1), VCAM1 (gene 7412); assay: BSK_4H_VCAM1: BioMAP Diversity Plus: 4H Assay for Vascular cell adhesion molecule 1 (VCAM1) Biomarker Activity (AID 2283033); details: primary human endothelial cells (HUVEC); actives raise or lower the signal
Outline: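 In this human endothelial (HUVEC) system, biomarker ELISA was run 24 h after compound addition, and total protein in parallel wells was assessed by SRB at 560 nm; DMSO served as negative control.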

[5] = read-out: Interferon-gamma inducible Protein 10 (IP10), CXCL10 (gene 3627); assay: BSK_BE3C_IP10: BioMAP Diversity Plus: BE3C Assay for Interferon-gamma inducible Protein 10 (IP10) Biomarker Activity (AID 2283034); details: primary human bronchial epithelial cells; actives raise or lower the signal
Outline: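 BE3C cells (human bronchial epithelial, primary); 24 h exposure; ELISA for IP-10; DMSO-referenced bidirectional fit.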

[6] = read-out: Monokine induced gamma interferon (MIG), CXCL9 (gene 4283); assay: BSK_BE3C_MIG: BioMAP Diversity Plus: BE3C Assay for Monokine induced gamma interferon (MIG) Biomarker Activity (AID 2283035); details: primary human bronchial epithelial cells; actives raise or lower the signal;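 also: MIG protein measured by ELISA in BE3C cultures after 24 h of dosing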
Outline: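 Dose cells (human primary bronchial epithelial), incubate 24 h, quantify MIG by ELISA, then fit concentration–response in both directions relative to DMSO control.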

[7] = read-out: Transforming growth factor beta 1 (TGFb1), TGFB1 (gene 7040); assay: BSK_BE3C_TGFb1: BioMAP Diversity Plus: BE3C Assay for Transforming growth factor beta 1 (TGFb1) Biomarker Activity (AID 2283036;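 also: TGF-b1 protein level measured by ELISA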); details: primary human bronchial epithelial cells; actives raise or lower the signal
Outline: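 TGF-b1 measured via ELISA, 24 h after chemical dosing of human bronchial epithelial cells (BE3C). Overt cytotoxicity assessed in parallel by SRB (0.1%, TCA-fixed, 560 nm); analysis bidirectional relative to DMSO.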

[8] = read-out: Plasminogen activator inhibitor-1 (PAI1), SERPINE1 (gene 5054); assay: BSK_BE3C_PAI1: BioMAP Diversity Plus: BE3C Assay for Plasminogen activator inhibitor-1 (PAI1) Biomarker Activity (AID 2283037); details: primary human bronchial epithelial cells; actives raise or lower the signal
Outline: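 In this multiplexed primary-cell system, bronchial epithelial cells receive test chemical and are sampled at 24 h. PAI-1 is read by ELISA, with DMSO serving as negative control for bidirectional fitting.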

[9] = read-out: urokinase plasminogen activator (uPA), PLAU (gene 5328); assay: BSK_BE3C_uPA: BioMAP Diversity Plus: BE3C Assay for urokinase plasminogen activator (uPA) Biomarker Activity (AID 2283038); details: primary human bronchial epithelial cells; actives raise or lower the signal;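 also: uPA protein level quantified by ELISA in cell cultures; uPA read one day after compound addition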
Outline: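 Using confluent primary human lung bronchial epithelial cultures, we dosed chemicals, waited 24 h, then ran a uPA ELISA, fitting bidirectionally against DMSO.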

[10] = read-out: Urokinase-type plasminogen activator receptor (uPAR), PLAUR (gene 5329); assay: BSK_BE3C_uPAR: BioMAP Diversity Plus: BE3C Assay for Urokinase-type plasminogen activator receptor (uPAR) Biomarker Activity (AID 2283039); details: primary human bronchial epithelial cells; actives raise or lower the signal
Outline: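 Chemically treated human bronchial epithelial cells (lung primary) are assayed for uPAR by ELISA after 24 h, with data fitted in both directions using DMSO as negative control.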

Measured: AC50

CCCCOC(=O)c1ccccc1C(=O)O
inactive: [1] | [2] | [3] | [4] | [5] | [6] | [7] | [8] | [9] | [10]

CSc1nnc(C(C)(C)C)c(=O)n1N
inactive: [1] | [2] | [3] | [4] | [6] | [7] | [8] | [9] | [10]
active: [5] 7.16 µM

CCOP(=S)(OCC)Oc1ccc([N+](=O)[O-])cc1
inactive: [1] | [2] | [3] | [4] | [5] | [6] | [7] | [8] | [9] | [10]

CCOP(=S)(OCC)SCCSCC
inactive: [1] | [2] | [3] | [4] | [5] | [6] | [7] | [8] | [9] | [10]

CCCSP(=O)(OCC)SCCC
inactive: [1] | [2] | [3] | [4] | [5] | [6] | [7] | [8] | [9] | [10]

CNc1cnn(-c2cccc(C(F)(F)F)c2)c(=O)c1Cl
inactive: [1] | [2] | [4] | [5] | [6] | [7] | [8] | [9] | [10]
active: [3] 23.7 µM

O=C(O)c1cc(Oc2ccc(C(F)(F)F)cc2Cl)ccc1[N+](=O)[O-]
inactive: [1] | [2] | [3] | [4] | [5] | [6] | [7] | [8] | [9] | [10]

CCCCN(CC)c1c([N+](=O)[O-])cc(C(F)(F)F)cc1[N+](=O)[O-]
inactive: [1] | [2] | [3] | [6] | [7] | [8] | [9] | [10]
active: [4] 20 µM | [5] 29.9 µM

FC(F)C(F)(F)OCC(Cn1cncn1)c1ccc(Cl)cc1Cl (stereo not drawn)
active: [1] 31.7 µM | [3] 29.8 µM | [4] 29.7 µM | [5] 26.4 µM
inactive: [2] | [6] | [7] | [8] | [10]

CCCOc1nn(C(=O)NS(=O)(=O)c2ccccc2C(=O)OC)c(=O)n1C
active: [10] 1.32 µM
inactive: [1] | [2] | [3] | [4] | [5] | [6] | [7] | [8] | [9]

CCc1cnc(C2=NC(C)(C(C)C)C(=O)N2)c(C(=O)O)c1 (stereo not drawn)
inactive: [1] | [2] | [3] | [4] | [5] | [6] | [7] | [8] | [9] | [10]

S=C1NCCN1
active: [10] 0.397 µM
inactive: [1] | [2] | [3] | [4] | [5] | [6] | [7] | [8] | [9]

CNC(=O)ON=C(SC)C(=O)N(C)C
inactive: [1] | [2] | [3] | [4] | [5] | [6] | [7] | [8] | [10]

CCc1cccc(C)c1N(C(=O)CCl)C(C)COC (stereo not drawn)
inactive: [1] | [2] | [3] | [4] | [5] | [6] | [7] | [8] | [9] | [10]

CCOC(=O)CC(SP(=O)(OC)OC)C(=O)OCC (stereo not drawn)
inactive: [1] | [2] | [3] | [4] | [5] | [6] | [7] | [8] | [9] | [10]

COc1cccc(C(=O)NN(C(=O)c2cc(C)cc(C)c2)C(C)(C)C)c1C
inactive: [1] | [2] | [3] | [4] | [5] | [6] | [7] | [8] | [9] | [10]

C[Si](Cn1cncn1)(c1ccc(F)cc1)c1ccc(F)cc1
inactive: [1] | [2] | [3] | [4] | [5] | [6] | [7] | [8] | [9] | [10]
